Source: PubChem
Compounds with a hit are over-represented: about 14% of the library has one in this group of screens.
FBPA Giardia inh: Giardia lamblia aldolase inhibition | AID 2451 | 290,000 compounds, 0.71% hits | Potency, µM (titrated, usually from 59.6 µM), for the others: at the top dose activity, negative = inhibition, actives largely listed as inhibitors | purified Giardia FBPA; note: potency is the fitted concentration of half-maximal effect; nearly all actives have a fitted effect of over 55% in size
Target sequence (A8B2U2 whole entry, looked up): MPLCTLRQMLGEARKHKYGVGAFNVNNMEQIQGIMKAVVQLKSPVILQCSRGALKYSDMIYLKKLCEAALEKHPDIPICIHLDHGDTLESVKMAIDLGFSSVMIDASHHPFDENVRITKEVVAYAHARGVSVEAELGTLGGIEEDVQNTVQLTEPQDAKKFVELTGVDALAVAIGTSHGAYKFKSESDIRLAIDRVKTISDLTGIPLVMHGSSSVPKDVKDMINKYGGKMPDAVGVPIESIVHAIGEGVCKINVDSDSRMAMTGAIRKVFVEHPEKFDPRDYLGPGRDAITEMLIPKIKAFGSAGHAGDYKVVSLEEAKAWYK
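40 nM FBPA preincubated 10 min at RT with compound (up to 57.5 uM final), then substrate plus GAPDH/TPI/NAD/arsenate coupling and diaphorase/resazurin added. Fluorescence read after 20 min at RT, 525/598 nm.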
Sm TGR block: S. mansoni TGR enzyme inhibition; purified TGR, DTNB reduction, TNB absorbance 405 nm; Potency, µM (titrated, usually from 114 µM), for the others: top-dose activity change, negative = inhibition, hits mostly inhibitors; 360,000 compounds, 3% hits; AID 485364; note: potency is the fitted concentration of half-maximal effect; nearly all actives have a fitted effect of over 60% in size
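First, TGR (20 nM dispensed) and NADPH were mixed with compound. Second, a 15 min room-temperature incubation followed. Third, further NADPH and then DTNB were added to start the reaction. Finally, TNB absorbance was monitored kinetically.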
HCMV antiviral: inhibitors of human cytomegalovirus. HFF cells, HCMV-luciferase reporter, 72 h; stronger effect = lower value. 410,000 compounds, 4.5% hits. activity change, negative = inhibition, % at 57.5 µM; in the data active = activity change below about -60%; inconclusive = no clear call, values can overlap the other calls; inactive = above about -39%
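Two-dose cell screen: HFF monolayers treated with compounds and infected with luciferase-expressing HCMV at 1 PFU/cell, 72 h at 37C, then lysed for luciferase measurement.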
Pf growth 96h: inhibits malaria parasite growth, 96 h. P. falciparum luciferase reporter growth, 96 h. Potency, µM (highest dose often 28.7 µM), inactives show at the highest dose activity change, negative = inhibition, hits mostly inhibitors. 320,000 compounds, 6.9% hits; note: potency is the fitted concentration of half-maximal effect
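96 h incubation, 37 C, 5% CO2, of luciferase-reporter P. falciparum-infected RBCs (2% hematocrit, 0.05% parasitemia final) with test compounds; endpoint luminescence.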
Pf growth 48h: inhibits P. falciparum growth in the first generation, 48 h; Potency, µM (series often up to 28.7 µM), inactives show at the highest dose activity change, negative = inhibition, usual class: inhibitors; 310,000 compounds, 5.9% hits; P. falciparum luciferase growth in erythrocytes, 48 h; note: potency is the fitted concentration of half-maximal effect
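Firefly luciferase activity from engineered P. falciparum reports growth; inhibitors lower the luminescent signal. Cultures contained 2% hematocrit erythrocytes at 0.1% final parasitemia.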
* marks the source's active call; other numbers are inactive results; [ ] = another dose, or the depositor's remark. Unless noted, calls come from the whole dose curve; as a rule, active = well fitted curve in the direction sought with a large enough effect; inconclusive = small, poorly fitted or top-dose-only effect, or another doubt; inactive = no such curve, though single readings can be large; an effect the other way counts as inactive or inconclusive. % is set by controls: 0 for no effect and ±100 for the full control effect.

Screening CCNc1ncc2nc(-c3ccc(F)cc3)c(=O)n(C[C@H]3CCCO3)c2n1 returned FBPA Giardia inh 0%.
For CSc1ccc(C(O)c2ncc(-c3ccccc3Cl)[nH]2)cc1 (centres undefined) the results were HCMV antiviral 5.
Screening O=c1cc(-c2ccc(O)cc2)oc2c1ccc1ccccc12 returned Sm TGR block -4%, HCMV antiviral -13, Pf growth 96h inconclusive and Pf growth 48h 32%.
`CCn1cc(C(=O)N2CCc3ccccc32)c(=O)c2cc(S(=O)(=O)N3CCCC3)ccc21` gave FBPA Giardia inh 8%, Sm TGR block -4%, HCMV antiviral 28, Pf growth 96h 12µM* and Pf growth 48h inconclusive.
Screening O=C(NCCC1=CCCCC1)C1CCC(CNc2c(N3CCCCC3)c(=O)c2=O)CC1 (centres undefined) returned FBPA Giardia inh 0%, Sm TGR block 3%, HCMV antiviral 0, Pf growth 96h inconclusive and Pf growth 48h 9.3µM*.
For COCCN(C(=O)c1cc(-c2ccco2)nc2ccccc12)c1c(N)n(Cc2ccccc2)c(=O)[nH]c1=O the results were HCMV antiviral -69*.
Screening CCO[C@@H]1OC(C(=O)NCc2ccccc2)=C[C@H](c2ccc3c(c2)OCO3)[C@H]1CCCO returned FBPA Giardia inh -1%, Sm TGR block -1%, HCMV antiviral -9, Pf growth 96h -10% and Pf growth 48h -23%.
For CCOC(=O)c1c(NC(=O)C2c3ccccc3Oc3ccccc32)sc(C)c1C the results were Sm TGR block -2% and HCMV antiviral 13.
For CCOC(=O)c1ccc(N2C(=O)c3n[nH]c(-c4cccs4)c3C2c2ccc(C(C)C)cc2)cc1 (centres undefined) the results were Sm TGR block 2% and HCMV antiviral -106*.
`Cc1cc(Nc2ccc(Br)cc2)n2nc(C)nc2n1` gave FBPA Giardia inh 2%, Sm TGR block 0%, HCMV antiviral -5, Pf growth 96h inconclusive and Pf growth 48h 2.3µM*.
O=C1NC(=O)N(Cc2ccccc2)C(=O)/C1=C\C=C\c1ccco1 was read as FBPA Giardia inh -4%, Sm TGR block 10µM*, HCMV antiviral -98*, Pf growth 96h inconclusive and Pf growth 48h 14%.
Screening COc1cc(NC(=O)[C@@H]2O[C@H](CO)[C@@H](O)[C@H]2O)cc(OC)c1OC returned HCMV antiviral -31.
For Cc1cc(C)c(S(=O)(=O)N2CCCCC2CCNC(=O)C(=O)NC2CC2)c(C)c1 (centres undefined) the results were Sm TGR block -30%, Pf growth 96h inconclusive and Pf growth 48h 9.3µM*.
Screening COc1cccc(C(=O)Nc2cc(C)nn2-c2ccccc2)c1OC returned Sm TGR block 6%, HCMV antiviral -25, Pf growth 96h inconclusive and Pf growth 48h inconclusive.
For COc1ccc(-c2nnc(SCC(=O)N(C)Cc3ccccc3)o2)cc1OC the results were Sm TGR block 5% and HCMV antiviral 9.
For COc1ccccc1NC(=O)Nc1ccc2c(c1)OCCO2 the results were FBPA Giardia inh 2%, Sm TGR block -1%, HCMV antiviral 53, Pf growth 96h 4% and Pf growth 48h 56%.
For CC(C)CNC(=O)c1ccccc1NC(=O)Nc1ccccc1 the results were FBPA Giardia inh 4%, Sm TGR block 2%, HCMV antiviral -7 and Pf growth 96h 10µM*.
COc1ccc(CN(C)C(=O)c2cccc(NC(=O)CC3SC(N4CCCCC4)=NC3=O)c2)c(OC)c1 (centres undefined) was read as HCMV antiviral -77*.
For COc1cc(Cl)c(C)cc1NC(=O)Cn1c2ncccc2c(=O)n1-c1ccccc1 the results were Sm TGR block -1% and HCMV antiviral 9.
For Fc1ccc(-c2csc3ncnc(N4CCN(c5ccccc5)CC4)c23)cc1 the results were FBPA Giardia inh 3%, Sm TGR block -3%, HCMV antiviral -62*, Pf growth 96h 5.9µM* and Pf growth 48h 12µM*.
CCc1nn2c(=O)cc(COC(=O)c3cccs3)nc2s1 was read as Sm TGR block 5% and HCMV antiviral 16.
Screening COc1cccc(C2CCCN2Cc2nc(-c3sccc3C)oc2C)c1 (centres undefined) returned FBPA Giardia inh -1%, Sm TGR block inconclusive, HCMV antiviral -18, Pf growth 96h -11% and Pf growth 48h inconclusive.
For COc1ccc(-c2noc(CCC(=O)Nc3ccccc3Cl)n2)cc1OC the results were Sm TGR block -7% and HCMV antiviral -17.
COc1ccc(S(=O)(=O)N2CCCOC2CNC(=O)C(=O)NCCCN2CCOCC2)cc1 (centres undefined) was read as FBPA Giardia inh 12%, Sm TGR block 6%, HCMV antiviral inconclusive, Pf growth 96h -3% and Pf growth 48h -19%.
Screening CCCCn1c(N)c(N(CC(C)C)C(=O)CN2C(=O)NC3(CCC(C(C)(C)CC)CC3)C2=O)c(=O)[nH]c1=O (centres undefined) returned HCMV antiviral -17.
For CCCNC(=O)OC[C@H]1O[C@@H](CCO/N=C2/C[C@@H](O)[C@@H](O)[C@@H]3[C@@H]4C(=O)N(CC)C(=O)[C@H]4CC[C@@H]23)C=C[C@@H]1Oc1ccc(OC)cc1 the results were FBPA Giardia inh -1%[12.9 µM].
Screening CCOc1ccc2nc(SCC(=O)Nc3cc4c(cc3C(C)=O)OCO4)[nH]c2c1 returned FBPA Giardia inh -8%, Sm TGR block -2%, HCMV antiviral -2, Pf growth 96h 13µM* and Pf growth 48h -17%.
`NC(=O)c1ccc[n+](Cc2ccccc2)c1` gave FBPA Giardia inh -8%, Sm TGR block 1%, HCMV antiviral -39, Pf growth 96h -15% and Pf growth 48h 7%.
For CN(Cc1ccc(Cl)c(Cl)c1)C(=O)C1CSC2(C)CCC(=O)N12 (centres undefined) the results were Sm TGR block -2%, HCMV antiviral -82*, Pf growth 96h inconclusive and Pf growth 48h inconclusive.
For CC(C)CCN1CCN(Cc2ccsc2)CC1CCO (centres undefined) the results were FBPA Giardia inh 2%, Sm TGR block 7%, HCMV antiviral -13, Pf growth 96h 13µM* and Pf growth 48h 6%.
Screening CCn1cc([N+](=O)[O-])c(C(=O)Nc2ccc(Cn3nc(C)cc3C)cc2)n1 returned FBPA Giardia inh 7%, Sm TGR block 8%, HCMV antiviral -17, Pf growth 96h inconclusive and Pf growth 48h -8%.
`Cc1c(NC(=O)COc2ccc(C(C)C)cc2)c(=O)n(-c2ccccc2)n1C` gave Sm TGR block 4%, HCMV antiviral -8, Pf growth 96h 13µM* and Pf growth 48h 13%.
`COc1ccc(C2C3=C(CC(C)(C)CC3=O)N(C)C3=C2C(=O)CC(C)(C)C3)cc1OC` gave FBPA Giardia inh -13%, Sm TGR block inconclusive, HCMV antiviral -24, Pf growth 96h 13µM* and Pf growth 48h 16%.
